Results on one molecule are retold here after the supplement of paper PMC8728848.

About 410 targets per protein were measured; listed, in parts, are those with the strongest signals and a random draw of the rest.

The target of the test is Neu5Gc(a2-6)GalNAc. In words: glycan array binding signal (z-score within array); higher = stronger binding. Particulars: glycan notation: IUPAC condensed, linker removed. In short, it runs like this:
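Glycan array data came from 3228 arrays in the Consortium for Functional Glycomics database, and only arrays with an available protein sequence were kept. Glycan names were put into IUPAC-condensed notation, and columns mapping to the same glycan were averaged. The binding signal is a within-array Z-score, averaged across arrays of one protein sequence run at different concentrations or buffers and across linkers. A negative Z-score can be read as non-binding.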

B1: Neuropilin-1 (Rattus norvegicus), Q9QWJ9 (protein)
chain: MERGLPLLCATLALALALAGAFRSDKCGGTIKIENPGYLTSPGYPHSYHPSEKCEWLIQAPEPYQRIMINFNPHFDLEDRDCKYDYVEVIDGENEGGRLWGKFCGKIAPSPVVSSGPFLFIKFVSDYETHGAGFSIRYEIFKRGPECSQNYTAPTGVIKSPGFPEKYPNSLECTYIIFAPKMSEIILEFESFDLEQDSNPPGGVFCRYDRLEIWDGFPEVGPHIGRYCGQKTPGRIRSSSGILSMVFYTDSAIAKEGFSANYSVLQSSISEDFKCMEALGMESGEIHSDQITASSQYGTNWSVERSRLNYPENGWTPGEDSYREWIQVDLGLLRFVTAVGTQGAISKETKKKYYVKTYRVDISSNGEDWITLKEGNKAIIFQGNTNPTDVVFGVFPKPLITRFVRIKPASWETGISMRFEVYGCKITDYPCSGMLGMVSGLISDSQITASNQGDRNWMPENIRLVTSRTGWALPPSPHPYINEWLQVDLGDEKIVRGVIIQGGKHRENKVFMRKFKIAYSNNGSDWKMIMDDSKRKAKSFEGNNNYDTPELRAFTPLSTRFIRIYPERATHSGLGLRMELLGCEVEVPTAGPTTPNGNPVDECDDDQANCHSGTGDDFQLTGGTTVLATEKPTIIDSTIQSEFPTYGFNCEFGWGSHKTFCHWEHDSHAQLRWRVLTSKTGPIQDHTGDGNFIYSQADENQKGKVARLVSPVVYSQSSAHCMTFWYHMSGSHVGTLRVKLHYQKPEEYDQLVWMVVGHQGDHWKEGRVLLHKSLKLYQVIFEGEIGKGNLGGIAVDDISINNHIPQEDCAKPTDLDKKNTEIKIDETGSTPGYEEGKGDKNISRKPGNVLKTLDPILITIIAMSALGVLLGAVCGVVLYCACWHNGMSERNLSALENYNFELVDGVKLKKDKLNPQSNYSEA
As for B1, the “glycan array binding signal (z-score)” value was -0.331.
